In PubChem BioAssay:
Calls of active or inactive are those of the source.

Assays:
[1] = tested on: PRMT1 (protein arginine N-methyltransferase 1); experiment: small molecules binding arginine methyltransferase PRMT1 – biochemical, small-molecule microarray, 635 nm fluorescence, primary screen (AID 1088); settings: higher = more signal;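 further: binding of Prmt1 protein to compounds spotted on small-molecule microarray slides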
[2] = growth effects on S. cerevisiae YJM789 – YJM789 clinical isolate, OD600, 24 h, basal, primary screen (AID 1089); settings: higher = more signal, called active from +8 up or from −8 down;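 further: growth of clinical yeast isolate S. cerevisiae YJM 789 seeded 1000 cells per well; test concentration not given here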
[3] = S. pombe growth modifiers, basal conditions – strain 972, OD600, 24 h, no modulator, primary screen (AID 1090);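 further: basal condition with compound alone and no growth modifier present; test concentration not given here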; settings: S. pombe 972 growth, higher = more signal, called active from +8 up or from −8 down
[4] = budding yeast growth modifiers under rapamycin – strain BY4716, OD600, 96 h, primary screen (AID 1091); further: test concentration not given here; settings: S. cerevisiae BY4716 + rapamycin, higher = more signal, called active from +8 up or from −8 down
[5] = target: Torsin-1A-interacting protein 2 (Homo sapiens) (UniProt Q8NFQ8); experiment: small molecules binding lysate-expressed LULL1 – cell lysate, human LULL1 lysate, 635/667 nm fluorescence, primary screen (AID 1092); settings: small-molecule microarray, hLULL1 lysate binding, 635 nm fluorescence; higher = more signal;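 further: probe is lysate of COS7 cells overexpressing human LULL1; score merges per-feature 667 nm fluorescence with signal-to-noise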
Chain of Torsin-1A-interacting protein 2 (Homo sapiens) (Q8NFQ8 whole entry, looked up): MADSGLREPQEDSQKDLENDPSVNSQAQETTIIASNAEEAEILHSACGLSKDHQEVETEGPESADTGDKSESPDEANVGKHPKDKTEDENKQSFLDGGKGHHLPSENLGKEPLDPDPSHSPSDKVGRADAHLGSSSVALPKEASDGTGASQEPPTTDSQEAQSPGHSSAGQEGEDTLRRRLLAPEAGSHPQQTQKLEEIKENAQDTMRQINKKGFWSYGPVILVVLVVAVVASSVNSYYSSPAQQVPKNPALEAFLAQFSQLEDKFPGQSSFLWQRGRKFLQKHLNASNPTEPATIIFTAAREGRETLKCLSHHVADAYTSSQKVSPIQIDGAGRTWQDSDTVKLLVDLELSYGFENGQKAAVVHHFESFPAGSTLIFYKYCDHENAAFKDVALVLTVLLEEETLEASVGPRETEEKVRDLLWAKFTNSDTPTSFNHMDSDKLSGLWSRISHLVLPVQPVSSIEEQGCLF

[6] = optical density change of DRC41 E. coli – strain DRC41, OD650, 24 h, E. coli filamentation project, primary screen (AID 1093);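 further: MC1000 strain lacking acrAB efflux and sulA so SOS filamentation is blocked; test concentration not given here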; settings: E. coli DRC41 growth, higher = more signal, called active from +8 up or from −8 down
[7] = probe aLefty2 binding to arrayed compounds – biochemical, biotinylated probe, 635/667 nm fluorescence, primary screen (AID 1094); settings: small-molecule microarray, higher = more signal;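 further: score merges spot fluorescence near 667 nm with spot signal-to-noise ratio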
[8] = tested on: Noggin (protein binding on small-molecule microarray); experiment: small molecules binding Noggin protein – biochemical, 635/667 nm fluorescence, primary screen (AID 1095); settings: 635 nm fluorescence, higher = more signal;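 further: score merges 667 nm feature fluorescence with signal to noise over triplicate slides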
[9] = target: Neurogenic locus notch homolog protein 3 (Homo sapiens) (UniProt Q9UM47); experiment: small molecules binding NOTCH3 protein – biochemical, 635/667 nm fluorescence, primary screen (AID 1096); settings: small-molecule microarray, 635 nm fluorescence, higher = more signal
Chain of Neurogenic locus notch homolog protein 3 (Homo sapiens) (Q9UM47 whole entry, looked up): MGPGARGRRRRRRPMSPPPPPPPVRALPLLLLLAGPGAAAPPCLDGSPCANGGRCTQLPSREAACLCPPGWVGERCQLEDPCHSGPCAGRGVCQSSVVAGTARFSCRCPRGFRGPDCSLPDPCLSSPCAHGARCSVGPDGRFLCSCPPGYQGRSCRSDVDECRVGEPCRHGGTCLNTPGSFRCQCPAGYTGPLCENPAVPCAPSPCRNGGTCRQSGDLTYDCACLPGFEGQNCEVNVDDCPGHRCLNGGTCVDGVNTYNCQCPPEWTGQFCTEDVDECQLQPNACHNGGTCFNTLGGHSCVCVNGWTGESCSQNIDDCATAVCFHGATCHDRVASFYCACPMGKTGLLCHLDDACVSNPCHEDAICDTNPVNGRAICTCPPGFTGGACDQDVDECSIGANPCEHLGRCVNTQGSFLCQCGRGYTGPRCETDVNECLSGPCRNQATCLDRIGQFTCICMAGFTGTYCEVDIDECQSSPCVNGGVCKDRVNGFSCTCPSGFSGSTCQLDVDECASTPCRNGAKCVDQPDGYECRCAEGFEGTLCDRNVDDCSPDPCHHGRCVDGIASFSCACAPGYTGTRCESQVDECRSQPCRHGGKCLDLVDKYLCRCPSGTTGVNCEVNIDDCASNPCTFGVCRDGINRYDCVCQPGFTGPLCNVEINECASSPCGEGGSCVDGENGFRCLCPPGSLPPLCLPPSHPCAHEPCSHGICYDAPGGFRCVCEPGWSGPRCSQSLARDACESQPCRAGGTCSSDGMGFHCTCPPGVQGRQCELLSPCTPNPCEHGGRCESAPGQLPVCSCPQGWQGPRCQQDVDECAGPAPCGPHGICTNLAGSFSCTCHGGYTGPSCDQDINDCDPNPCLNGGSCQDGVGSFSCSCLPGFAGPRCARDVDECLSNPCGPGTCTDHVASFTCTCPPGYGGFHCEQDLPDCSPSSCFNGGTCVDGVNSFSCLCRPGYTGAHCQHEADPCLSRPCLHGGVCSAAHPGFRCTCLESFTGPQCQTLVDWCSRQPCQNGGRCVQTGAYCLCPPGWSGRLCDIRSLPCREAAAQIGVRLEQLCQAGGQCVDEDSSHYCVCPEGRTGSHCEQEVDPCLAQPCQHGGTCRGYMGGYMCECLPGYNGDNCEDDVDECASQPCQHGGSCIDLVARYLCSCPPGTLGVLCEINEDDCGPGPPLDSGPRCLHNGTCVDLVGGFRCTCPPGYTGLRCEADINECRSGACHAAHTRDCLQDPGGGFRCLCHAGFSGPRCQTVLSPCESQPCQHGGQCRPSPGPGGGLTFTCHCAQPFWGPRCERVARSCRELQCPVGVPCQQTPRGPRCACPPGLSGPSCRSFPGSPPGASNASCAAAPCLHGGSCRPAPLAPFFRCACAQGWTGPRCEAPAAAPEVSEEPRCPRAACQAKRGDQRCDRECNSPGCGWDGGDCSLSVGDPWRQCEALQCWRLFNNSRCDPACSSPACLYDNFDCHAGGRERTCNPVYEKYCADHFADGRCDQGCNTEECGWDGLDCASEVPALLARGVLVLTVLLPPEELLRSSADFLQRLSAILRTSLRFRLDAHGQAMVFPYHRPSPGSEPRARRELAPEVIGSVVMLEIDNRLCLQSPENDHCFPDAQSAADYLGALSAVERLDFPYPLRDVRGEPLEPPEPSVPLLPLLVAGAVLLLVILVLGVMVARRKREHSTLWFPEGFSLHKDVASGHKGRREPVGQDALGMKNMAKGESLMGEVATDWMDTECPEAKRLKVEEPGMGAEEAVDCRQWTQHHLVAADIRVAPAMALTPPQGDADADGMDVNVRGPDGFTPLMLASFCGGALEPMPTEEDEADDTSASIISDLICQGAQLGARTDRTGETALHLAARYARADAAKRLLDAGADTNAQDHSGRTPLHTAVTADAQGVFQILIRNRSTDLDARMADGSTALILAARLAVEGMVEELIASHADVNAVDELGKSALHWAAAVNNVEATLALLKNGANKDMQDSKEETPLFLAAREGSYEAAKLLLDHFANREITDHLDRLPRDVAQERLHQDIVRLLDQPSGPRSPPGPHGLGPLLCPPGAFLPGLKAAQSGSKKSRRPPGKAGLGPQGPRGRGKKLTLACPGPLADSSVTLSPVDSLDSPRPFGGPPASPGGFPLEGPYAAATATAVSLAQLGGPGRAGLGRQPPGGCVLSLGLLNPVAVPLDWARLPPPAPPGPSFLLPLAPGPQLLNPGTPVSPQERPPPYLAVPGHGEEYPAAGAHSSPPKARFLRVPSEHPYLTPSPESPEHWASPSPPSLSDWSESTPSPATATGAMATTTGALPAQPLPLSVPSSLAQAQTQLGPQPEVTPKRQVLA

[10] = probe aEGFR binding to arrayed compounds – biochemical, biotinylated probe, 635/667 nm fluorescence, primary screen (AID 1097); settings: small-molecule microarray, higher = more signal;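 further: probe is a biotinylated anti-EGFR antibody binding compounds printed on slides; score combines fluorescence near 667 nm and signal to noise of each spot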
[11] = tested on: Plasmodium falciparum Sir2 (PF13_0152, Sir2A); experiment: Plasmodium falciparum Sir2A binding compounds – biochemical, small-molecule microarray, 635 nm fluorescence, primary screen (AID 1098); settings: fluorescence 635 nm, higher = more signal;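 further: score merges spot fluorescence intensity with its signal-to-noise ratio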
[12] = probe aDKK1 binding to arrayed compounds – biochemical, biotinylated probe, 635/667 nm fluorescence, primary screen (AID 1099); settings: small-molecule microarray, higher = more signal;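 further: score merges 667nm spot fluorescence with signal to noise across triplicate slides; reference of the scale not given here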
[13] = probe aCHRDL2 binding to arrayed compounds – biochemical, biotinylated probe, 635/667 nm fluorescence, primary screen (AID 1100); settings: small-molecule microarray, higher = more signal
[14] = change in splice reporter luminescence, either direction, cell-based, HEK293, spliceosome inhibition project, primary screen (AID 1101); settings: HEK293 splicing luciferase reporter, 24 h, higher = more signal, called active from +8 up or from −8 down;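 further: HEK293 cells carrying a splicing-competent luciferase reporter gene; test concentration not given here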
[15] = target: Fibroblast growth factor 10 (Homo sapiens) (UniProt O15520); experiment: compounds binding fibroblast growth factor 10 – biochemical, small-molecule microarray, 635 nm fluorescence, primary screen (AID 1102); settings: FGF10 binding, fluorescence 635 nm, higher = more signal
Chain of Fibroblast growth factor 10 (Homo sapiens) (O15520 whole entry, looked up): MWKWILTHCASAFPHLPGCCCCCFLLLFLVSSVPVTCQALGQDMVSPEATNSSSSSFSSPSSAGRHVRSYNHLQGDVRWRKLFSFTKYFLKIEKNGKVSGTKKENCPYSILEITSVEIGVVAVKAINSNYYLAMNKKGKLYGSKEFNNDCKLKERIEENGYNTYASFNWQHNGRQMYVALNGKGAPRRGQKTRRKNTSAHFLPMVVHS

[16] = tested on: glycogen synthase kinase-3 (GSK3A per assay name; protocol says GSK3B); experiment: compounds binding glycogen synthase kinase-3 – biochemical, small-molecule microarray, 635 nm fluorescence, GSK3A, primary screen (AID 1103); settings: fluorescence 635 nm, higher = more signal; further: the record names both GSK3A and GSK3B
[17] = target: Epidermal growth factor receptor (Homo sapiens) (UniProt P00533); experiment: compounds binding epidermal growth factor receptor – biochemical, small-molecule microarray, 635 nm fluorescence, primary screen (AID 1104); settings: EGFR binding, higher = more signal;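 further: score merges 667 nm emission intensity with spot signal to noise over triplicate slides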
Chain of Epidermal growth factor receptor (Homo sapiens) (P00533 whole entry, looked up): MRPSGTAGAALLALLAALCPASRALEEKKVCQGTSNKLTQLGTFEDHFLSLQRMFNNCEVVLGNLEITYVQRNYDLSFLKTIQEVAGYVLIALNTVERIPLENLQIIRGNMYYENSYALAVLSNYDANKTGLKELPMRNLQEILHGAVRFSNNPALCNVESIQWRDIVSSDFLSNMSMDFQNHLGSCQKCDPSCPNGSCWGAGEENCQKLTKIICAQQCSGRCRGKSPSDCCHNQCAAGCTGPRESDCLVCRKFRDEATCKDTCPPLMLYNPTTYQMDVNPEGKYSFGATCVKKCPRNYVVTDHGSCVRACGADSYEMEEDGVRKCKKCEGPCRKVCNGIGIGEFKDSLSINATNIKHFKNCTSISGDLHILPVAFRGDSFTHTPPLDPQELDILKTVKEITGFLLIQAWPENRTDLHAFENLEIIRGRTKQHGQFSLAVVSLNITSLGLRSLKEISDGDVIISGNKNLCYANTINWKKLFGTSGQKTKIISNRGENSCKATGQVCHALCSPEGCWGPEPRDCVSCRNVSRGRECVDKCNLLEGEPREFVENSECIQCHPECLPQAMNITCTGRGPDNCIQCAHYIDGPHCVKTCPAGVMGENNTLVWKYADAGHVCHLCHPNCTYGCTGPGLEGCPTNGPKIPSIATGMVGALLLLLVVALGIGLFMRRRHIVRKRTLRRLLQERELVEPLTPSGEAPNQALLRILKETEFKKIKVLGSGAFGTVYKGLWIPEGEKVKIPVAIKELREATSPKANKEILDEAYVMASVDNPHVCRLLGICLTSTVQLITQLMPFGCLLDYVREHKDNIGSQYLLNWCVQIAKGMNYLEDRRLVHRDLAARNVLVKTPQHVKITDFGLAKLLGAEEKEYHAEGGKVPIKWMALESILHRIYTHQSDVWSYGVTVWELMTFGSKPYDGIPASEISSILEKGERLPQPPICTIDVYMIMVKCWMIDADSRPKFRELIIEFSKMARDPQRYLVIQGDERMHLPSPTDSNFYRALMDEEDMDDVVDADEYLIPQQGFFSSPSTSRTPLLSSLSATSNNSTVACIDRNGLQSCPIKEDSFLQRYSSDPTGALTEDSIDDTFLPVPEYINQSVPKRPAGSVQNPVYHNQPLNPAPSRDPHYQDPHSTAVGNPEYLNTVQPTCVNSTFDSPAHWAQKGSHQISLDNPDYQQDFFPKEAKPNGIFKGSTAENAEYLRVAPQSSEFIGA

[18] = target: Follistatin-related protein 3 (Homo sapiens) (UniProt O95633); experiment: compounds binding follistatin-related protein 3 – biochemical, small-molecule microarray, 635 nm fluorescence, primary screen (AID 1105); settings: FSTL3 binding, higher = more signal;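 further: score merges emission near 667 nm and signal to noise per printed spot across three slides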
Chain of Follistatin-related protein 3 (Homo sapiens) (O95633 whole entry, looked up): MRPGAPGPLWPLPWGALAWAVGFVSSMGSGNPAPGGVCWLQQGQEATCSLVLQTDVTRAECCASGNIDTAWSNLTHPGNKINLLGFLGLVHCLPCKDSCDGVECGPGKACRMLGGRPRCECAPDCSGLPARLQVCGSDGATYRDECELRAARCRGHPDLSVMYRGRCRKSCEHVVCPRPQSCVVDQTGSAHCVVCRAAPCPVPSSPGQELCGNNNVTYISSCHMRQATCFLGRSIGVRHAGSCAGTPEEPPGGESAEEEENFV

[19] = target: Dickkopf-related protein 1 (Homo sapiens) (UniProt O94907); experiment: small molecules binding DKK1 protein – biochemical, small-molecule microarray, 635 nm fluorescence scan, primary screen (AID 1106); settings: higher = more signal;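 further: score merges emission near 667 nm with signal to noise over three replicate slides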
Chain of Dickkopf-related protein 1 (Homo sapiens) (O94907 whole entry, looked up): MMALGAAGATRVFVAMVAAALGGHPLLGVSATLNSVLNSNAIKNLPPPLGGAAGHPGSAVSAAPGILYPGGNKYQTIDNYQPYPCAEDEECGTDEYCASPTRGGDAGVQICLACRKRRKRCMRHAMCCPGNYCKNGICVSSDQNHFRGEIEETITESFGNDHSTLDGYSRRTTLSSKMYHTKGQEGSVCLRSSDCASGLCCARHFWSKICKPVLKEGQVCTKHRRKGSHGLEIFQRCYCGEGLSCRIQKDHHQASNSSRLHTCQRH

[20] = tested on: Inhibin beta A chain (activin A); experiment: small molecules binding activin A – biochemical, small-molecule microarray, 635 nm fluorescence scan, primary screen (AID 1107); settings: INHBA, higher = more signal;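 further: mouse activin A protein probed at 4.33 µg/mL on printed slides; score merges bound-protein fluorescence near 667 nm with spot signal-to-noise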

Row | Structure (SMILES) | composite z-score [1] | z-score [2] | z-score [3] | z-score [4] | composite z-score [5] | z-score [6] | composite z-score [7] | composite z-score [8] | composite z-score [9] | composite z-score [10] | composite z-score [11] | composite z-score [12] | composite z-score [13] | z-score [14] | composite z-score [15] | composite z-score [16] | composite z-score [17] | composite z-score [18] | composite z-score [19] | composite z-score [20]
1 | O=C1OCC=C[C@H]2OC34C=CCN(CCN5CCOCC5)C(=O)[C@H]3N(CCCCCO)C(=O)[C@@H]4[C@@H]12 (stereo not given in full) | -0.0623 | -1 (inactive) | -0.586 (inactive) | -0.406 (inactive) | 2.22 | -0.0128 (inactive) | -0.0282 | 0.0316 | -0.255 | -0.0831 | 1.35 | -0.284 | -0.227 | 0.636 (inactive) | -0.736 | -0.0692 | -0.411 | -0.412 | -0.24 | 0.77
2 | N#Cc1ccc(NN2C(C(O)c3ccco3)C=CC3C(=O)N(c4ccccc4)C(=O)C32)cc1 (stereo not given) | 0.327 | 0.0011 (inactive) | 0.376 (inactive) | 1.7 (inactive) | 2.41 | -3.5 (inactive) | 0.0815 | -0.0593 | 0.591 | -0.0411 | 0.939 | 0.565 | 0.843 | 1.07 (inactive) | 0.505 | -0.202 | 0.0343 | 0.0837 | 0.18 | 0.921
3 | COc1cc(C(O)C2C=CC3C(=O)N(C)C(=O)C3N2NC(=O)OC(C)(C)C)cc(OC)c1OC (stereo not given) | 1.09 | 0.61 (inactive) | 2 (inactive) | 1.15 (inactive) | 3.16 | -1.34 (inactive) | 0.604 | -0.23 | 0.697 | 0.561 | 1.27 | 1.2 | 0.739 | 1.21 (inactive) | 0.447 | 0.833 | 0.189 | 0.234 | -0.076 | 0.442
4 | COC(=O)[C@]1(Cc2ccccc2CN=[N+]=[N-])N=C(c2ccc(OCCCO)cc2)O[C@@H]1c1ccccc1 | -0.985 | 0.697 (inactive) | -1.55 (inactive) | 35.3 (active) | 0.475 | 0.437 (inactive) | 0.17 | -0.586 | -0.601 | -0.257 | 1.15 | -0.0032 | 0.987 | -2.04 (inactive) | -1.34 | -1.08 | -1.46 | -0.869 | -1 | 0.53
5 | OCCCC1=CC(c2cccs2)N(Cc2cccc(OC(F)(F)F)c2)CC1 (stereo not given) | 0.532 | -2.28 (inactive) | -14.6 (active) | 1.15 (inactive) | 0.365 | -0.15 (inactive) | -0.0998 | 0.0008 | -0.602 | -0.115 | 1.32 | -0.14 | -0.138 | -0.733 (inactive) | -0.566 | -0.729 | -0.547 | -0.537 | -0.015 | 0.756
6 | C=C(COC)C(=O)CC[C@H](OC(=O)c1ccccc1-c1ccccc1C(=O)O)c1ccc(CO)o1 | 1.56 | -1.91 (inactive) | 0.436 (inactive) | 0.526 (inactive) | 1.37 | 0.229 (inactive) | -0.216 | 0.757 | 0.391 | -0.17 | 0.806 | -0.416 | -0.479 | -0.0254 (inactive) | 1.43 | 0.645 | -0.358 | 0.451 | 0.532 | 1.19
7 | O=C(C=C(CC(O)c1cccc(Cl)c1)OCCF)OCCF (stereo not given) | -1.87 | -2.44 (inactive) | 0.291 (inactive) | -0.582 (inactive) | 0.0714 | -0.106 (inactive) | -0.166 | -1.22 | -1.11 | -0.128 | 1.87 | 0.558 | 0.913 | -0.985 (inactive) | -0.357 | -0.571 | -0.737 | -0.863 | -0.735 | 1.31
8 | CC1CC/C=C\[C@H]2OC34C=CCN(Cc5ccccc5)C(=O)[C@H]3N(CCO)C(=O)[C@@H]4C2C(=O)O1 (stereo not given in full) | 0.205 | -0.404 (inactive) | -0.791 (inactive) | 0.285 (inactive) | 1.27 | 1.36 (inactive) | -0.0042 | -0.585 | -0.127 | -0.113 | 1.59 | -0.0038 | 0.681 | 0.229 (inactive) | 0.237 | -0.252 | -1.11 | -1.07 | -0.798 | 1.23
9 | [N-]=[N+]=NCc1ccccc1[C@H]1OC(c2ccc(OCCCO)cc2)=N[C@@]1(Cc1ccccc1N=[N+]=[N-])C(=O)NCCN1CCOCC1 | 1.54 | 0.0051 (inactive) | -13.9 (active) | 0.355 (inactive) | 3.43 | 0.72 (inactive) | 0.328 | 0.476 | 1.02 | -0.0205 | 0.879 | 0.901 | 1.15 | -0.44 (inactive) | 1.26 | 1.3 | 0.558 | 1.32 | 0.136 | 0.511
10 | CC(C)CN1C(=O)[C@@]2(Cc3ccccc31)c1ccccc1C(=O)N(Cc1ccccc1)[C@H]2c1ccc(CO)cc1 | -0.594 | -0.0832 (inactive) | -0.519 (inactive) | -1.46 (inactive) | 0.771 | -0.336 (inactive) | -0.131 | -0.34 | -0.395 | -0.348 | -0.743 | 0.236 | 0.514 | -0.489 (inactive) | -0.701 | -0.776 | -0.636 | 0.554 | -0.952 | -0.298
11 | COC(=O)[C@@]1(Cc2ccc(OC)cc2)[C@H]2c3cc(C(=O)N(C)C)n(Cc4cc(C)n(C)n4)c3C[C@H]2CN1C(=O)c1ccccc1 | 0.847 | 0.296 (inactive) | 0.134 (inactive) | 0.562 (inactive) | 3.99 | -1.13 (inactive) | 0.14 | 0.119 | 0.598 | 0.0423 | 1.07 | 0.383 | 0.433 | -1.03 (inactive) | 1.43 | 0.902 | -0.232 | -0.0771 | -0.382 | 0.79
12 | COc1cc2c(cc1OC)CN(C(=O)[C@@H]1[C@H]3C(=O)O[C@H](c4ccccc4)[C@H](c4ccccc4)N3[C@H](c3ccc(O)cc3)[C@@]13C(=O)Nc1ccc(C#CCNC(N)=O)cc13)CC2 | 0.666 | 1.1 (inactive) | 1.27 (inactive) | 1.48 (inactive) | 1.22 | 0.364 (inactive) | 0.0835 | 1.03 | 0.802 | -0.0455 | 0.55 | -0.053 | 0.0095 | -0.256 (inactive) | 0.641 | -0.566 | 0.0967 | 0.694 | -0.162 | 0.849
